The values below come from PubChem BioAssay AID1851 (National Center for Advancing Translational Sciences (NCATS), 2009).

The structures appear in SMILES notation. About 5,100 (32%) of roughly 16,000 compounds were called active. Not shown: some 25% with an inconclusive outcome. The list shows a part of the results. Unmarked numbers belong to inactive results. The call rests on the fitted dose curve; in most records, active means well fitted curve in the direction sought with a large enough effect; inconclusive means small, poorly fitted or top-dose-only effect, or effect the other way; inactive means no such curve, though single readings can be large or run the other way.
On the % scale 0 is the no-effect control and ±100 the full control effect.

For the test, the target named is Cytochrome P450 3A4 (Homo sapiens) (UniProt P08684). The experiment in a line: Cytochrome panel assay with activity outcomes. The note with it: recombinant CYP, pro-luciferin dealkylation, luminescence, p450-cyp3a4; series mostly up to 57.1 µM; activity, negative = inhibition: at the top concentration.
Chain of Cytochrome P450 3A4 (Homo sapiens) (P08684 whole entry, looked up): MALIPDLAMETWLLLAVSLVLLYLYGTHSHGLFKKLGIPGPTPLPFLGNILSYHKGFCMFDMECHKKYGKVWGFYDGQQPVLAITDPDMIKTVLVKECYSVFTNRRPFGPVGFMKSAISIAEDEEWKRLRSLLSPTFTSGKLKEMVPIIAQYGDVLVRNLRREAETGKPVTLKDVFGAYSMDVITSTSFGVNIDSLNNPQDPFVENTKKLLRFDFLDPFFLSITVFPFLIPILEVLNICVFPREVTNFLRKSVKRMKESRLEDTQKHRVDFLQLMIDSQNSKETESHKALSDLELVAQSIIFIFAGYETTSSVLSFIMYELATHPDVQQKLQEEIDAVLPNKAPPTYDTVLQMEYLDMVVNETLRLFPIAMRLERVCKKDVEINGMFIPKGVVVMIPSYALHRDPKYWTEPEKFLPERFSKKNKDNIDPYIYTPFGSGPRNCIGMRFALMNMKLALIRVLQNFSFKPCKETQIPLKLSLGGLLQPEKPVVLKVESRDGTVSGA
As to `N=C1c2ccccc2CN1NC(=O)c1ccc(F)cc1`, the “activity, negative = inhibition” value was -6.32%. The same measure, in the same setting: under `Oc1ccc2c3c1O[C@H]1c4[nH]c5c(c4C[C@@]4(O)[C@@H](C2)N(CC2CC2)CC[C@]314)C[C@]1(O)[C@H]2Cc3ccc(O)c4c3[C@@]1(CCN2CC1CC1)[C@@H]5O4` stands -17.9%; under `N=C1c2ccccc2CN1NC(=O)c1ccc(Cl)cc1`, -1.51%. With `O=C(O)[C@@H]1C[C@H]1[C@@H](NP(=O)(c1ccccc1)c1ccccc1)c1ccccc1`, the “activity, negative = inhibition” value is -0.397%. By AC50 is commonly meant the concentration giving half of the maximal activity seen. For the molecule `N#Cc1ccc(CN2CC[C@@]3(CCCN(C(=O)Oc4ccccc4)C3)C2)cc1`, the AC50 is 7.94 µM (active).

On to `C[C@]12CCC3c4ccc(OCC(=O)O)cc4CCC3C1CCC2=O` (stereo not given in full), for which the activity, negative = inhibition is -8.48% [at 11.4 µM].

`COc1cc(/C=N/NC(=O)CN2CC(c3ccccc3)CC2=O)ccc1OC(=O)N(C)C` (stereo not given): the “activity, negative = inhibition” value was -11.8%. `C[C@@]12CC[C@H](O)C[C@@H]1CC[C@H]1[C@@H]2C[C@@H](O)[C@]2(C)[C@@H](C3=CC(=O)OC3)CC[C@]12O`: the “activity, negative = inhibition” value is 2.53% [at 25.6 µM].

Turning to `Clc1ccccc1-c1cncnc1NCCc1cnc[nH]1`, the AC50 is 0.501 µM (active).

For `C=C1CC[C@H](O)C/C1=C/C=C1\CCC[C@]2(C)[C@H]1CC[C@H]2[C@@H](C)CCCC(C)C`, the activity, negative = inhibition was 4.36% [at 25.6 µM].

With `CC(C)C[C@H]1C(=O)N2CCC[C@@H]2[C@@]2(O)O[C@](NC(=O)[C@@H]3C=C4c5cccc6[nH]cc(c56)C[C@@H]4N(C)C3)(C(C)C)C(=O)N12`, the AC50 is 2 µM (active). For the molecule `NC(N)=NCCC[C@H](N)C(=O)O`, the activity, negative = inhibition entry is “inactive”.

Regarding `C=CCn1c(O)c(C(C)=NCCCN2CCOCC2)c(=O)[nH]c1=O`, the “activity, negative = inhibition” value is 23.7%.

With `C[N+](C)(C)CC#CCN1CCCC1=O`, the activity, negative = inhibition entry was “inactive”. Still for that read-out and setting: under `CC(C)CCn1c(N)c(C(=O)NCc2cccs2)c2nc3ccccc3nc21` stands -19.7% [at 2.29 µM]; under `C[C@]1(C(=O)O)[C@@H]2CC[C@@H](O2)[C@@]1(C)C(=O)O`, -4.96%. Regarding `NCCc1c[nH]c2ccc(OC(=O)C(=O)O)cc12`, the activity, negative = inhibition is -35.7% [at 11.4 µM]. With `O=C(Oc1ccccc1)N1CCC2(CCN(Cc3ccncc3)CC2)CC1`, the concentration at half-maximal activity (AC50) is 12.6 µM (active). As to `O=C1C=CC(=O)c2c1ccc1c2ccc2ccccc21`, the activity, negative = inhibition entry is “inactive”. For the molecule `COC(=O)[C@@H]1c2cc3c(c(O)c2[C@@H](O)C[C@]1(C)O)C(=O)c1c(O)cc2c(c1C3=O)O[C@H]1O[C@@]2(C)[C@@H](O)[C@H](N(C)C)[C@H]1O`, the activity, negative = inhibition is -12% [at 11.4 µM]. Regarding `CC(C)COC(=O)OCN1C(=O)CN(CCN2CC(=O)N(COC(=O)OCC(C)C)C(=O)C2)CC1=O`, the AC50 was 25.1 µM (active).

For the molecule `FC(F)(F)c1nc2ccc(SSc3ccc4nc(C(F)(F)F)[nH]c4c3)cc2[nH]1`, the activity, negative = inhibition was 4.91% [at 11.4 µM]. Regarding `CCc1ccc(CCN2CCCCC2)nc1`, the activity, negative = inhibition is -16.1% [at 11.4 µM]. The same measure, in the same setting: under `O=P(O)(O)c1ccccc1` (tested in a mixture with another compound) stands -7.35% [at 11.4 µM]; under `O=C(Nc1ccc(Cl)cc1)Nc1nccs1`, -2.97% [at 2.29 µM]; under `CC[N+](C)(C)c1cccc(O)c1`, 1.24% [at 25.6 µM]. Regarding `CCOC(=O)c1ncn2c1CN(C)C(=O)c1cc(F)ccc1-2`, the “activity, negative = inhibition” value is -3.59%. For `CC(C)Oc1cc(-n2c(=S)[nH]c3ccccc3c2=O)c(Cl)cc1Cl`, the AC50 was 3.16 µM (active).

On to `O=[N+]([O-])c1ccc(N2CCNCC2)cc1NC1CC1`, for which the activity, negative = inhibition was 1.13% [at 2.29 µM]. On the same count and under the same terms, under `CN(N=O)C(=O)N[C@H]1[C@@H](O)[C@H](O)[C@H](CO)O[C@@H]1O` stands -4.4% [at 25.6 µM]. The same measure, in the same setting: under `CCNC(=O)O/N=C(\C)c1sc(-c2ccccc2)nc1C` stands -25.9%; under `Cn1ccnc1`, 4.6%.

As to `CC1(C)N=C(N)N=C(N)N1c1cccc(C(=O)Nc2ccc(S(=O)(=O)F)cc2)c1`, the activity, negative = inhibition was 17.5% [at 11.4 µM]. Same read-out and setting: under `CC[C@]1(OC(=O)CN)C(=O)OCc2c1cc1n(c2=O)Cc2cc3ccccc3nc2-1` stands -27% [at 11.4 µM]; under `O=[N+]([O-])O[C@H]1CO[C@H]2[C@H]1OC[C@@H]2O[N+](=O)[O-]`, “inactive”; under `CC[C@@H]1[C@@H]2C[C@H]3[C@H]4N(C)c5ccccc5[C@@]45C[C@@H]([C@@H]2[C@@H]5O)N3[C@H]1O`, 1.61% [at 25.6 µM]. Consider `CC(=O)Nc1ccccc1C(=O)OCC(=O)c1ccc2ccccc2c1`, for which the activity, negative = inhibition entry is “inactive”.

On to `CNCCc1cnc[nH]1`, for which the “activity, negative = inhibition” value is -27.6%. `CNCCCc1ccccc1`: the “activity, negative = inhibition” value was -2%. With `O=C(O)C(C(=O)O)P(=S)(S)c1ccccc1` (stereo not given), the “activity, negative = inhibition” value was 8.13% [at 11.4 µM].

As to `O=C(O)[C@H]1[O][Sb][O][C@@H](C(=O)O)C1O` (stereo not given in full), the activity, negative = inhibition is -10.4% [at 11.4 µM].

As for `CN(C)CCC(=O)[C@@]1(O)CC[C@H]2[C@H]3CC=C4C[C@@H](O)CC[C@]4(C)[C@H]3CC[C@]21C`, the “activity, negative = inhibition” value was -0.253% [at 11.4 µM]. On the same count and under the same terms, under `Cc1ccc(-c2nc3ccccc3c(=O)n2-c2ncccc2C)cc1` stands -6.07% [at 2.29 µM]. For `CS(=O)(=O)N1CCCC(C(=O)N2CCC3(CC2)OCCO3)C1` (stereo not given), the “activity, negative = inhibition” value was 1.72% [at 2.29 µM]. Same read-out and setting: under `CC1(C)[C@@H]2CC[C@]1(C)CN(CCC[N+](C)(C)C)C2` stands 12.3% [at 11.4 µM].
